Laboratory results from PubChem BioAssay AID1814 (Broad Institute, 2009).
Among all 300,000 compounds or so, about 22,000 (7.3%) were called active. Roughly 2% stayed inconclusive and do not appear here. The full list was thinned out, with actives kept by preference. Unmarked numbers belong to inactive results. No stated cut-off is given here; in the data, active means activity score below about -60%; inconclusive means mostly about -28% to -61%; inactive means positive scores.

assay: Activators via SNCA 5'UTR binding, MLPCN (AID 1814); conditions: alpha-synuclein 5'UTR reporter, activators screen; hits give low values; tested at 7.5 µM

SMILES | activity score
CS(=O)(=O)N1CCc2cc(C(=O)Nc3ccccc3)ccc21 | -104% (active)
Cc1ccc(OCC(=O)Nc2ccc(-c3nnc(-c4ccco4)o3)cc2)cc1 | -69.1% (active)
COc1ccc2oc(-c3cccc(NC(=O)CSc4ccc(Cl)cc4)c3)nc2c1 | -97.9% (active)
O=C1/C(=C/c2ccc3c(c2)OCO3)CCC/C1=C\c1ccc2c(c1)OCO2 | -83.5% (active)
CCOc1cccc2c1OC1(CCCCC1)N1N=C(c3cccnc3)CC21 (configuration not stated) | -77% (active)
CSc1ccccc1NC(=O)c1ccc2c(c1)CCN2S(C)(=O)=O | -66.1% (active)
COc1ccc(C(=O)/C=C/c2ccc(-c3ccccc3)cc2)cc1CSCC(=O)O | -90% (active)
CCOc1ccccc1NC(=O)Cn1nnc(C(=O)NCc2cccs2)c1N | 84.9%
Cc1c(C(=O)Nc2ccccc2)sc2nc3n(c(=O)c12)CCCCC3 | -136% (active)
O=C(/C=C/c1ccc([N+](=O)[O-])o1)NNC(=O)c1ccc(F)cc1 | -94.3% (active)
Cc1sc2ncnc(N3CCC(C(=O)Nc4nc5ccc(Cl)cc5s4)CC3)c2c1C | -183% (active)
COc1ccc(C(=NN)c2ccc(OC)cc2)cc1 | -133% (active)
Cc1c(C(N)=O)sc2ncn(CCOc3ccccc3)c(=O)c12 | -66.2% (active)
COc1ccc(C(=O)O/N=C(\N)c2ccccn2)cc1[N+](=O)[O-] | -177% (active)
CCC(NC(=O)c1cc(COc2ccc(F)c(F)c2)on1)c1ccncc1 (configuration not stated) | -78.1% (active)
COc1ccccc1CSc1nc2ccccc2[nH]1 | -156% (active)
Cc1cccc(NC(=O)Cc2ccc(Br)cc2)n1 | -90.2% (active)
c1ccc(CCN2CN=C(Nc3nc4ccccc4o3)NC2)cc1 | -174% (active)
Cc1ccccc1-c1n[nH]c(=S)n1/N=C/c1ccc(-c2ccccc2Br)o1 | 57.9%
CN1CCN(C2Cc3ccc(Cl)cc3Sc3ccc(F)cc32)CC1 (configuration not stated) | 104%
CC(=O)c1cc(C#N)c(SCC(=O)Nc2nccs2)nc1C | -110% (active)
Cc1cccc(NC(=O)c2nc(S(=O)(=O)Cc3ccccc3)ncc2Cl)c1 | 84.8%
O=C(/C=C/c1ccc(Cl)cc1Cl)NCc1ccco1 | -119% (active)
Cc1cccc(NC(=S)Nc2ccc(Cl)c(Cl)c2)c1 | -115% (active)
CN(C)c1ccc(/C=N/NC(=O)c2ccc(Cn3cc(Br)cn3)o2)cc1 | -69.3% (active)
CC(=O)c1ccc(S(=O)(=O)N2CCN(C(=O)/C=C/c3ccc4ccccc4n3)CC2)cc1 | 62.4%

SMILES | activity score
Cc1nc(-c2ccccc2)sc1C(=O)/C=C/N(C)C | -76.2% (active)
Cc1cccn2c(=O)c3cc(C(=O)NCCN4CCOCC4)c(=N)n(Cc4cccnc4)c3nc12 | 97%
Cn1c(=O)n(C)c2cc(C(=O)Nc3ccc(Br)cc3)ccc21 | -80.7% (active)
COC(=O)c1sccc1NC(=S)Nc1ccc(C)cc1 | -77.8% (active)
CCC(=O)Nc1ccc(-c2ccc(N3CCCCC3)nn2)cc1 | -132% (active)
Cc1ccc(C(=O)Nc2nnc(-c3cccs3)s2)cc1C | -218% (active)
COc1cccc(OCC(=O)Nc2ccccc2C(N)=O)c1 | -126% (active)
CCCCC(=O)Nc1ccc2c(c1)OCCO2 | -102% (active)
CC(C)c1ccc(NC(=S)NC2CC3C=CC2C3)cc1 (configuration not stated) | -134% (active)
Cn1c(CCN2CCCCCC2)nc2cc(NC(=O)Nc3ccccc3)ccc21 | -91.9% (active)
Brc1ccc(-c2nnc(-c3ccccc3)o2)o1 | -63.8% (active)
COc1ccc(C(=O)CC(=O)c2ccc(C)cc2)c(O)c1 | -96.9% (active)
COc1ccccc1Nc1ncnc2c1oc1ccccc12 | -147% (active)
O=C(Nc1nc(-c2ccc3c(c2)OCO3)cs1)c1ccncc1 | -99.5% (active)
Oc1oc(-c2ccccc2Br)nc1/C=N/c1ccccn1 | -124% (active)
O=C(Nc1ccc(Cl)cc1)/C(=C1\CCCN1)[N+](=O)[O-] | -97.2% (active)
CCN1/C(=C\c2ccc3ccccc3[n+]2CC)Sc2cc(C)ccc21 | -332% (active)
Cc1cc(C)c(C#N)c(SCC(=O)Nc2ccccc2)n1 | -212% (active)
Cn1c(-c2ccc(C(=O)c3ccccc3)s2)nc2ccccc21 | -73.8% (active)
Cc1ccsc1/C=C1\SC(N2CCOCC2)=NC1=O | -73% (active)
Cc1ccc(C(=O)Nc2nc3ccc(Cl)cc3s2)o1 | -183% (active)
CC1(C)C=Cc2c(ccc3c2OC[C@@H](c2ccc(O)cc2O)C3)O1 | -154% (active)
O=C(NCCCN1CCOCC1)c1cc(-c2ccccc2F)no1 | -121% (active)
COc1cccc(/C=C2\C=C(c3ccc(C)cc3)OC2=O)c1OC(C)=O | -65.8% (active)
COc1ccc(OCC(=O)Nc2cc(C)c(Cl)cc2OC)c([N+](=O)[O-])c1 | -102% (active)
COc1ccccc1-c1nnc(SCC(=O)Nc2ccccc2)o1 | -187% (active)

SMILES | activity score
CN(C)CCCN(C(=O)c1ccc(S(=O)(=O)N2CCCc3ccccc32)cc1)c1nc2ccc(F)cc2s1 | 74.2%
COc1ccc(-c2nc3n(c2Br)CCC3)cc1 | -122% (active)
OC(c1nnc(-c2ccccc2)o1)c1cccs1 (configuration not stated) | -90.8% (active)
O=C(CSc1ccccc1)Nc1ccc(C(=O)Nc2cccc(O)c2)cc1 | -104% (active)
CC(C)CNC(=O)C(=O)Nc1ccc(N(C)C)cc1 | -159% (active)
COc1cc(OC)cc(-c2nc(=S)n3ccsc3n2)c1 | -77.6% (active)
O=C(/C=C/Sc1ncn[nH]1)c1ccc(Cl)cc1 | -73.9% (active)
Cc1oc2c(c1C(=O)N1CCOCC1)C(=O)c1ccccc1C2=O | 101%
COc1cccc(C(=O)Nc2nc3ccc(S(C)(=O)=O)cc3s2)c1 | -102% (active)
CCOC(=O)c1cnc(-n2nc(C)cc2C)nc1NNc1cc(C)nc(-c2ccccc2)n1 | 105%
CCOC(=O)c1c(C)nc(-c2ccccc2)nc1NC(=O)C(C)C | -83.8% (active)
CC(=O)N1CCC(C(=O)Nc2nc(-c3ccccc3)ns2)CC1 | -82.9% (active)
O=C(Nc1cccc([N+](=O)[O-])c1)c1ccc2c(c1)OCO2 | -99.5% (active)
O=C(NC1CCCCC1)c1ccc(-c2ccc(Cl)cc2)o1 | -150% (active)
Cc1cc(=O)n2[nH]c(-c3cccc(Cl)c3)cc2n1 | -79% (active)
CCCn1c(C)cc(/C=C(\C#N)C(=O)OCC(=O)Nc2cc(OC)c(OC)c(OC)c2)c1C | -103% (active)
Cc1cc(C(=O)NNC(=S)Nc2ccccc2C)cs1 | -135% (active)
C/C(=N\NC(=O)c1cccnc1)c1ccc(-c2ccccc2)cc1 | -92.7% (active)
CCOc1ccc(C(O)Cc2nc3ccccc3n2C)cc1 (configuration not stated) | -67.7% (active)
COc1ccc(OC)c(Nc2nc(-c3ccc(O)c(O)c3)cs2)c1 | -158% (active)
CC1CCCCC1NC(=O)/C(C#N)=C/C=C/c1ccccc1[N+](=O)[O-] (configuration not stated) | -239% (active)
CC12CN3CCN(CC(C3)/C1=N\NC(=O)c1ccccc1N)C2 | -83.3% (active)
OCCN1CCN(C(=S)c2ccc(-c3ccccc3)cc2)CC1 | 88%
CCCn1nnc2sc3c(c2c1=O)CCC(C)C3 (configuration not stated) | -131% (active)
NNc1nc2c(Cl)cccc2s1 | -119% (active)
Cc1ccc(-n2ncc3c(Nc4cccc(C(=O)O)c4)ncnc32)cc1 | -200% (active)

SMILES | activity score
CC1=CC(=C(C#N)c2nc3ccccc3s2)C=C(C)N1c1ccc(F)cc1F | -123% (active)
Cc1ccc(NC(=O)c2cc(-c3ccccc3O)n[nH]2)cc1C | -129% (active)
Cc1ccc(SCC(=O)Nc2ccc3c(c2)OCCO3)cc1 | -96.9% (active)
O=C(c1ccc(Cl)cc1)N1N=C(c2ccccn2)CC1(O)C(F)(F)F (configuration not stated) | 68.6%
Cc1ccccc1OCC(=O)Nc1ccc2c(c1)ncn2C | -256% (active)
Nc1nonc1-c1noc(-c2ccc(Br)o2)n1 | -80.6% (active)
NS(=O)(=O)c1ccc(NC(=S)NC(=O)c2cccc(Br)c2)cc1 | -61.6% (active)
Clc1ccc(Cc2nnc(-c3cccs3)o2)cc1 | -116% (active)
S=C(Nc1ccc(Br)cc1Cl)N1CCC2(CC1)OCCO2 | -70.7% (active)
COc1ccccc1Nc1ncc(C(C)=O)c(C)n1 | -80.4% (active)
COc1ccccc1OCC(=O)O/N=C(\N)c1ccccn1 | -121% (active)
CCOC(=O)c1c(Cc2ccc(Cl)cc2)c[nH]c1C | -90.9% (active)
O=C1Nc2ccccc2C12Nc1ccccc1S2 (configuration not stated) | -83.2% (active)
COc1ccc(NC(=O)Nc2cccc3cccnc23)cc1 | -211% (active)
COC(=O)Cc1csc(/N=C/c2c(O)n(-c3cccc(C(F)(F)F)c3)c(=O)c3ccccc23)n1 | 81.8%
CCCCCOc1ccc(CSC2=NCCN2)cc1[N+](=O)[O-] | -150% (active)
COc1ccc(Nc2ncnc3sc(C)cc23)cc1 | -159% (active)
CC(C)Cc1cc(C(=O)NCCc2ccccc2)no1 | -169% (active)
CNS(=O)(=O)c1ccc(NC(=O)Nc2ccc3c(c2)OCO3)cc1 | -63.6% (active)
CN1C(=O)/C(=C/C=C2\SCCN2C)OC1=S | -169% (active)
COc1ccc(-c2cc3n(n2)CCc2nc4ccccc4n2-3)cc1 | -137% (active)
O=C(CSc1nnc2ccccn12)c1ccccc1 | -81.7% (active)
CC(C)(C)c1ccc(C(=O)CSc2ncn[nH]2)cc1 | -158% (active)
O=C(NC(=S)Nc1ccc(Cl)cc1Cl)C1CC1 | -107% (active)
